Results on six compounds are retold here after PubChem BioAssay (Tox21).

Each structure is given as a SMILES string. Unmarked numbers belong to inactive results. Activity calls are given as the source filed them. Unless noted, calls come from the whole dose curve; as a rule, active = well fitted curve in the direction sought with a large enough effect in the repeat runs; inconclusive = weak or mixed curves; inactive = no such curve, though single readings can be large; an effect the other way counts as inactive or inconclusive.

Assay [1] is described as follows: qHTS assay to identify small molecule antagonists of the glucocorticoid receptor (GR) signaling pathway - cell viability counter screen (AID 720693). Note: nearly all actives have a fitted effect of over 55% in size. Note: potency is the fitted concentration of half-maximal effect. On the technique in general: In qHTS, concentration-response curves come from the screen itself.
The nature of assay [2]: qHTS assay for identifying genotoxic compounds that show differential cytotoxicity against isogenic chicken DT40 cell lines with known DNA damage response pathways - wild type cell line (AID 743012). Note: nearly all actives have a fitted effect of over 60% in size. Note: potency is the fitted concentration of half-maximal effect. Put shortly:
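Quantitative HTS on parental DT40 cells: 40 h compound treatment at 37 C/5% CO2, with viability then determined by CellTiter-Glo luminescence. Values serve as the DNA repair-proficient reference for differential cytotoxicity.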

Assay [3] is described as follows: qHTS assay for identifying genotoxic compounds that show differential cytotoxicity against isogenic chicken DT40 cell lines with known DNA damage response pathways - Rev3 mutant cell line (AID 743014). Note: nearly all actives have a fitted effect of over 55% in size. Note: potency is the fitted concentration of half-maximal effect.
The nature of assay [4]: qHTS assay for identifying genotoxic compounds that show differential cytotoxicity against isogenic chicken DT40 cell lines with known DNA damage response pathways - Rad54/Ku70 mutant cell line (AID 743015). Note: potency is the fitted concentration of half-maximal effect; nearly all actives have a fitted effect of over 60% in size.
The nature of assay [5]: qHTS assay to identify small molecule antagonists of the androgen receptor (AR) signaling pathway - cell viability counter screen (AID 743033; note: potency is the fitted concentration of half-maximal effect; nearly all actives have a fitted effect of over 45% in size).
Assay [6] is described as follows: qHTS assay to identify small molecule antagonists of the thyroid receptor (TR) signaling pathway - cell viability counter screen (AID 743064). Note: potency is the fitted concentration of half-maximal effect; nearly all actives have a fitted effect of over 50% in size. Put shortly:
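In rat pituitary GH3.TRE-Luc reporter cells co-exposed to compound and 1 nM T3 for 23.5 h, cytotoxicity was assessed with CellTiter-Fluor in the same wells, read by fluorescence.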

The nature of assay [7]: qHTS assay to identify small molecule antagonists of the thyroid receptor (TR) signaling pathway (AID 743065). Note: potency is the fitted concentration of half-maximal effect; nearly all actives have a fitted effect of over 55% in size. Put shortly: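 GH3.TRE-Luc rat pituitary cells carrying two TR response elements driving luciferase were plated for 4 h, given compound plus 1 nM T3 (final), and incubated 23.5 h at 37 C. ONE-Glo luminescence measured reporter inhibition; CellTiter-Fluor fluorescence tracked cytotoxicity.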

For assay [8], the system named is thyroid hormone receptor (rat, GH3 cells). The assay can be described thus: qHTS assay to identify small molecule agonists of the thyroid receptor (TR) signaling pathway (AID 743066; calls by dose curve; note: % is set by controls: 0 for no effect and ±100 for the full control effect).
Assay [9] in a line: qHTS assay to identify small molecule antagonists of the estrogen receptor alpha (ER-alpha) signaling pathway using the BG1 cell line - cell viability counter screen (AID 743081).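 Note: compound given together with 17beta-estradiol as the ER stimulus; nearly all actives have a fitted effect of over 45% in size.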 Note: potency is the fitted concentration of half-maximal effect.
Assay [10] concerns the target Aromatase (Homo sapiens) (UniProt P11511). Description: qHTS assay to identify aromatase inhibitors (AID 743083). Note: potency is the fitted concentration of half-maximal effect; nearly all actives have a fitted effect of over 55% in size.
The target of assay [11] is Androgen receptor (Homo sapiens) (UniProt P10275). The assay can be described thus: qHTS assay to identify small molecule antagonists of the androgen receptor (AR) signaling pathway (AID 743035; active = well fitted inhibition curve with a large enough effect in the signal ratio in the repeat runs, not every such curve was filed as active; inconclusive = weak or mixed curves, or effect the other way; inactive = no such curve, though single readings can be large or run the other way; the % refers to the signal ratio; note: potency is the fitted concentration of half-maximal effect). The gist of the method: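 Cell line: GeneBLAzer AR-UAS-bla GripTite (HEK293). Stimulus: R1881 added after compound. Exposure: 16 h, 37C, 5% CO2. Readout: LiveBLAzer B/G FRET fluorescence after 2 h at room temperature.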
Androgen receptor (Homo sapiens), sequence (P10275 whole entry, looked up): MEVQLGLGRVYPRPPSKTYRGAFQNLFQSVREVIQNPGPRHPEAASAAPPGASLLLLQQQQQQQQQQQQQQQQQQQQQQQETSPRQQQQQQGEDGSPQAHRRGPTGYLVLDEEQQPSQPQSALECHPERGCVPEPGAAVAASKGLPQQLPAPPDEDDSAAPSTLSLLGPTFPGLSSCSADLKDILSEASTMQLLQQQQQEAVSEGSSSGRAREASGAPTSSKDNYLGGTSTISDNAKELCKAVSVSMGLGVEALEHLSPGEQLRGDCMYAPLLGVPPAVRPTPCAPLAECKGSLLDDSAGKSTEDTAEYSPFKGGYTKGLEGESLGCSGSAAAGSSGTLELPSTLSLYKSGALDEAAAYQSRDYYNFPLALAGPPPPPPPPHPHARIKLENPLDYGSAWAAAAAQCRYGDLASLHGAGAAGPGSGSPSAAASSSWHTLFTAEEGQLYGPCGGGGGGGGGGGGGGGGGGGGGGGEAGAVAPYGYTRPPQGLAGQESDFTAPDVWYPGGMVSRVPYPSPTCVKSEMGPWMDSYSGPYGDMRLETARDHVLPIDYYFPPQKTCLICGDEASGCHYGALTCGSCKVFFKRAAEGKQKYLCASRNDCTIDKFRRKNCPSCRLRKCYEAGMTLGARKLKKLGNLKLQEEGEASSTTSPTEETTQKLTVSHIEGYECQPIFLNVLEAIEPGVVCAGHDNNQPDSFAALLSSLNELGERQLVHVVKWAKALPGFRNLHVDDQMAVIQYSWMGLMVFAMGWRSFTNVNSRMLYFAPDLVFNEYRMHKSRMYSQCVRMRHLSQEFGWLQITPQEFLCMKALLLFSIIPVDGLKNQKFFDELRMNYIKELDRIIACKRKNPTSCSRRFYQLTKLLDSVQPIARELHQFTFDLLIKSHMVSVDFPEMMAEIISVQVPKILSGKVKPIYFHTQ

For assay [12] the target is unchanged. Description: qHTS assay to identify small molecule agonists of the androgen receptor (AR) signaling pathway using the MDA cell line (AID 743040; note: % is set by controls: 0 for no effect and ±100 for the full control effect; nearly all actives have a fitted effect of over 20% in size). The gist of the method:
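Luminescence from ONE-Glo, read after 30 min at room temperature, reflects MMTV-driven luciferase in MDA-kb2 cells (AR- and GR-responsive). Treatment lasted 16 h at 37C, 0% CO2.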

Assay [13] shares this target. The assay can be described thus: qHTS assay to identify small molecule antagonists of the androgen receptor (AR) signaling pathway using the MDA cell line (AID 743042). The gist of the method:
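MDA-kb2 cells (human breast carcinoma, stably carrying an MMTV-luciferase reporter responsive to AR and GR) were plated at 3,000 cells/well and preincubated 5 hr at 37C, then given compound plus R1881 agonist for 16 h. ONE-Glo luminescence was read.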

The target of assay [14] is Estrogen receptor (Homo sapiens) (UniProt P03372). The assay can be described thus: qHTS assay to identify small molecule antagonists of the estrogen receptor alpha (ER-alpha) signaling pathway (AID 743069; active = well fitted curve in the direction sought with a large enough effect in the signal ratio in the repeat runs, not every such curve was filed as active; inconclusive = weak or mixed curves, or effect the other way; inactive = no such curve, though single readings can be large or run the other way; the % refers to the signal ratio; note: potency is the fitted concentration of half-maximal effect). Put shortly:
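Estradiol-stimulated ER-alpha-UAS-bla HEK293 cells, 18 hr compound exposure at 37C. LiveBLAzer B/G substrate, 2 hr RT, fluorescence read.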

The target is the same in assay [15]. Description: qHTS assay to identify small molecule agonists of the estrogen receptor alpha (ER-alpha) signaling pathway (AID 743075; calls by dose curve;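 note: HEK293 GripTite cells with ER-alpha and UAS-driven beta-lactamase reporter; % is set by controls: 0 for no effect and ±100 for the full control effect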). Conditions: HEK293 ER-alpha-UAS-bla, beta-lactamase FRET ratio, 18 h; activation: at 70.1 µM (top of the series).
Assay [16] shares this target. Description: qHTS assay to identify small molecule agonists of the estrogen receptor alpha (ER-alpha) signaling pathway using the BG1 cell line (AID 743079). Note: % is set by controls: 0 for no effect and ±100 for the full control effect; nearly all actives have a fitted effect of over 20% in size. Conditions: BG1Luc4E2 cells, ERE-luciferase agonist, 22 h; at 95 µM (top of the series).
Assay [17] in a line: qHTS assay to identify small molecule antagonists of the estrogen receptor alpha (ER-alpha) signaling pathway using the BG1 cell line (AID 743080; calls by dose curve;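 note: BG1 cells stimulated with 17beta-estradiol alongside compound; potency is the fitted concentration of half-maximal effect; nearly all actives have a fitted effect of over 25% in size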). Put shortly: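 Seeding, 24 h rest, compound transfer from DMSO, 17beta-estradiol addition, 21.5 h incubation, CellTiter-Fluor (30 min, 37 C), then ONE-Glo (30 min, room temperature): this sequence was run on BG1-Luc-4E2 reporter cells.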

The nature of assay [18]: qHTS assay to identify small molecule antagonists of the estrogen receptor alpha (ER-alpha) signaling pathway - cell viability counter screen (AID 743074; calls by dose curve;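 note: HEK293 cells carrying ER-alpha-UAS-bla reporter stimulated with 17beta-estradiol; potency is the fitted concentration of half-maximal effect; nearly all actives have a fitted effect of over 45% in size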).
Assay [19] can be described thus: qHTS assay to identify small molecule antagonists of the androgen receptor (AR) signaling pathway using the MDA cell line - cell viability counter screen (AID 743041; note: potency is the fitted concentration of half-maximal effect; nearly all actives have a fitted effect of over 45% in size). Put shortly:
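Viability counter screen run alongside the AR antagonist reporter: cells seeded 5 h before compound, R1881 added, 16 h incubation at 37C without CO2, fluorescent CellTiter-Fluor signal quantified.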

Aromatase (Homo sapiens), sequence (P11511 whole entry, looked up): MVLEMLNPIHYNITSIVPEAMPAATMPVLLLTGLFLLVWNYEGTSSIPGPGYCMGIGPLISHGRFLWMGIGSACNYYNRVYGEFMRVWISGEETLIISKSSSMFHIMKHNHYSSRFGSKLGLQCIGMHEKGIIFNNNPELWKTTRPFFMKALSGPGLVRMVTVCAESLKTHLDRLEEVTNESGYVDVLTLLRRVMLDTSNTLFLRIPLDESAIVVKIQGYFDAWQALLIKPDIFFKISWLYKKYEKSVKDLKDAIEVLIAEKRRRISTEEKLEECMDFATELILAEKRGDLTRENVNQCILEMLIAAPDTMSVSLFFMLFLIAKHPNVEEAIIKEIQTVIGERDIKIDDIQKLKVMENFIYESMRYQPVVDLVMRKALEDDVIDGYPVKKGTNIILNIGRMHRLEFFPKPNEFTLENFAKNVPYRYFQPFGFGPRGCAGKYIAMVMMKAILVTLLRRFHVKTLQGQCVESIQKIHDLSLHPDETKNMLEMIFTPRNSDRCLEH
Estrogen receptor (Homo sapiens), sequence (P03372 whole entry, looked up): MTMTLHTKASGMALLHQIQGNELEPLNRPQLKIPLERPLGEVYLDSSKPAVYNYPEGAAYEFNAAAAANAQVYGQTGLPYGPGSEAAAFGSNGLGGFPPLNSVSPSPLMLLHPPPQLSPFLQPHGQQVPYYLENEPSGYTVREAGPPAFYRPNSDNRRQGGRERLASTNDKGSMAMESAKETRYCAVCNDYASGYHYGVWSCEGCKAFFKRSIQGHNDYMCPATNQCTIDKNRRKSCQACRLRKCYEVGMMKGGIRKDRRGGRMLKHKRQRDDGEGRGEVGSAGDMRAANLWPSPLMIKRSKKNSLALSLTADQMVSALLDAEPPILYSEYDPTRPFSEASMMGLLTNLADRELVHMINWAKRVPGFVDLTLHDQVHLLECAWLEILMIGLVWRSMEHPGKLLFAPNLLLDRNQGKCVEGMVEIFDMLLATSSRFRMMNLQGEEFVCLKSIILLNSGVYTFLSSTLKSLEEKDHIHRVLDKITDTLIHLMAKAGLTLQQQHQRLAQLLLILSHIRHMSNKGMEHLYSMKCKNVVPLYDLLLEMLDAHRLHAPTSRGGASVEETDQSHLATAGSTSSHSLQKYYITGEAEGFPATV

Regarding `C=CC(=O)OCCn1c(=O)n(CCOC(=O)C=C)c(=O)n(CCOC(=O)C=C)c1=O`, the Potency entry in assay [1] and in assay [8] was “inactive” throughout. Besides, the Potency was 2.73 µM (active) in assay [2]; 2.43 µM (active) in assay [3]; 2.43 µM (active) in [4]; 15.5 µM (active) in assay [5]; 5.45 µM (active) in [6]; 4.86 µM (active) in assay [7]. The Potency in [9] was 54.5 µM (active); in assay [10], 13.7 µM (active).
With `CCCCCCCC/C=C/CCCCCCCC1=NCCN1CCO`, the Potency was 49 µM (active) in assay [1]; 12.2 µM (active) in [2]; 13.7 µM (active) in assay [3]; 13.7 µM (active) in [4]; 49 µM (active) in assay [11]; 21.7 µM (active) in [6]. In addition, the Potency in [7] was 21.7 µM (active); in assay [10], 48.6 µM (active). The Potency entry in assay [12], in assay [13] and in assay [8] was “inactive” throughout.
As to `O=CC=C(c1ccccc1)c1ccccc1`, the Potency entry in assay [1], in assay [8], in assay [15] and in assay [9] was “inactive” in each case. Moreover, the Potency in assay [2] is 38.9 µM (active); in [3] it was 27.5 µM (active); in assay [4] it was 17.4 µM (active); in assay [5], 22.1 µM (active); in assay [6], 34.7 µM (active); in [7] it was 13.8 µM (active). Further, the Potency is 27.8 µM [inconclusive] (active) in assay [14] and 69.1 µM (active) in [17]. In assay [16], the activation was -5.89%.
Consider `COc1cc(-c2nc(NC(=O)c3cc4cc(C)cc(C)c4n3CC(=O)O)sc2CCC2CCCCC2)c(OC)cc1Cl`, for which the Potency in assay [1] is 14.2 µM (active); in assay [2] it was 35.3 µM (active); in [3] it was 22.3 µM (active); in [4] it was 22.3 µM (active); in assay [11] it was 5.65 µM (active); in [6], 12.5 µM (active). Moreover, the Potency in assay [7] was 11.2 µM (active); in assay [14] it was 3.57 µM [inconclusive] (active); in assay [18] it was 28.3 µM (active); in assay [10], 25 µM (active). Further, the Potency result in [12], in assay [8] and in [9] was “inactive” throughout.
Take `Oc1ccc(C2(c3ccc(O)cc3)CC3CC2C2CCCC32)cc1` (configuration not stated): the Potency result in [1], in assay [2], in assay [3], in assay [12], in [8] and in assay [9] was “inactive” each time. For the same compound, the Potency in [5] was 47 µM (active); in assay [6], 26.2 µM (active); in assay [14] it was 0.0592 µM [inconclusive] (active); in assay [17] it was 1.31 µM (active); in assay [10], 1.86 µM (active).
Take `On1ccccc1=S`: the Potency entry in [1] and in [9] was “inactive” throughout. Besides, the Potency is 0.215 µM (active) in assay [2]; 0.215 µM (active) in [3]; 0.385 µM (active) in [5]; 0.959 µM (active) in assay [19]; 1.52 µM (active) in assay [6]; 0.855 µM (active) in assay [7]. The Potency in assay [10] is 0.382 µM (active).
